# Shown are actives, neighbours in structure and some others; about 2.9% of the full set was active somewhere.
# HSF1 inhib = HSF1 inhibition | hit rate 0.77% among 300,000 | NIH3T3-HGL HSE-luciferase, MG132-induced, luminescence 8 h; stronger effect = lower value | AID 2098 | activity change, negative = inhibition, % at 7.5 µM (by protocol);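 active means more than half of replicate wells show activity change below -50%, luminescence cut by over half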;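 further: luciferase reports HSF-1 transcriptional activity via heat shock element; 0% = median of DMSO wells and -100% = zero luminescence signal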
# HSF-1 act = increases HSF-1 driven luciferase reporter signal | NIH3T3-HGL HSF-1 luciferase reporter, MG132, 8 h; 100% = twice DMSO control signal | hit rate 1.7% among 300,000 | activation, % at 9 µM;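 active means mean replicate activation of at least 50% with a set share of replicates each reaching 50%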;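 further: 0% = median of the neutral control wells and 100% = twice that signal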
# S1P4 antagonist = antagonists of human S1P4 receptor. O95977. S1P4-expressing cells, antagonist mode, reporter read-out. inhibition, % at 4.98 µM. hit rate 0.26% among 220,000; in the data active means inhibition above about 29%;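 further: 0% = wells stimulated with agonist and 100% = vehicle wells without agonist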
# Target sequence (O95977 whole entry, looked up): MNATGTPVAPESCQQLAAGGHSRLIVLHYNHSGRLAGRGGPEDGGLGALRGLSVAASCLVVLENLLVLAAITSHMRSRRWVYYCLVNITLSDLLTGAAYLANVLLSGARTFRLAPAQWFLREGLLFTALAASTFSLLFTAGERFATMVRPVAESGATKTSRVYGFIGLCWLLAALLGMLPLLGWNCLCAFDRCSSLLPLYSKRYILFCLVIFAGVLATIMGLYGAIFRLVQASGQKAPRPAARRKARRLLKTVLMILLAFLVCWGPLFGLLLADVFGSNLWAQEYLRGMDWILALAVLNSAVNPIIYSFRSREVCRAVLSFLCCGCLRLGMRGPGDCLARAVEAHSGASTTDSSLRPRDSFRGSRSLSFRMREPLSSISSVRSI
# S1P3 antagonist = blocks the human S1P3 receptor | Q99500 | CHO S1P3 NFAT-BLA reporter, FRET fluorescence, antagonist mode | inhibition, % at 4.98 µM | hit rate 0.27% among 170,000 | AID 485;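 active means inhibition above the plate cutoff, the mean inhibition of test wells on that plate plus 3 SD, cut at about 28% in these data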;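 further: cells challenged with S1P at its EC80 of 0.8 µM; blue over green emission ratio from cleaved BLA substrate after 4 h stimulation; 0% = S1P-stimulated wells and 100% = unstimulated DMSO-only wells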
# S1P4 ag = human S1P4 receptor agonism. S1P4-expressing cell line, agonist reporter assay. activation, % at 4.98 µM. hit rate 0.35% among 220,000. AID 1509; in the data active means activation above about 11%;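 further: 0% = DMSO vehicle and 100% = reference agonist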
# Hsp70 act = Hsp70 transcriptional activation, primary screen; HeLa Hsp70 promoter luciferase reporter, luminescence; scaled: vehicle 0, proteasome-inhibitor control 100%; activation, % at 10 µM; hit rate 0.04% among 200,000; AID 1203;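 active means activation above the mean across all tested compounds plus 3 SD, cutoff set per campaign, cut at about 5.5% in these data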;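 further: 100% = MG132 at 30 µM as the positive control and 0% = DMSO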
# Starred values were filed as active, the others as inactive; u = inconclusive; x = not tested or not shown.
SMILES,HSF1 inhib,HSF-1 act,S1P4 antagonist,S1P3 antagonist,S1P4 ag,Hsp70 act
C/C(N)=C(/C#N)C(=O)CSc1nnc(SCc2ccc(Cl)cc2)s1,9,24,-15,-17,1,0
COc1ccc(CCc2nc(C)ccc2O)cc1,7,22,-4,-14,-1,0
N#Cc1c(/N=C/c2cccs2)sc2c1CCCCC2,-8,-20,-17,57*,2,0
CC1CCN(c2ccc(C(=O)NCc3cccs3)cn2)CC1,39,52*,-17,-9,0,0
Cc1ccc(NC(=O)N2CCCC2C(=O)NCC2CCCCC2)cc1 (stereo unspecified),-89*,-92,x,x,x,x
Cc1c(Cl)cccc1NC(=O)c1cccc(OC(F)F)c1,-72*,-77,11,x,-3,0
O=C(N/N=C/c1ccccn1)c1cc(-c2ccc(Br)cc2)nc2ccccc12,174,169*,13,1,0,x
CCOC(=O)N1CCN(Cc2nc3cc(NC(=O)CC(C)C)ccc3n2CC)CC1,-5,3,x,x,x,x
CC1=CC(C)C2(CO)COC(c3ccccc3O)C1C2C (stereo unspecified),-4,10,-4,x,-2,0
COc1cc(C(=O)N(C)C2CCCN(Cc3ccccc3F)C2)cc(OC)c1OC (stereo unspecified),-77*,-81,x,x,x,x
O=C(COC(=O)CNC(=O)c1ccccc1)Nc1ccc(S(=O)(=O)N2CCOCC2)cc1,-3,-13,-17,-10,2,0
CCCCNC(=O)C(c1ccc(OCC(=O)OC)c(C(=O)OC)c1)N(CCc1c[nH]c2ccccc12)C(=O)CCCCCN1C(=O)NC(c2ccc(-c3ccccc3)cc2)C(C(=O)OCc2ccccc2)=C1C (stereo unspecified),-80*,-84,x,x,x,x
O=c1oc(/C=C/c2ccco2)nc2sc3c(c12)CCC3,7,3,-5,x,-1,0
Cn1c(CCN2CCN(c3ccccc3)CC2)nc2cc(NC(=O)c3ccco3)ccc21,103,128*,10,-28,-4,0
CCN1CCN(c2ccc(S(=O)(=O)N3CCOCC3)cc2NC(=O)c2ccc(C(F)(F)F)cc2)CC1,-7,-10,x,x,x,x
CCc1ccc(C(=O)Cn2ncc(Cl)c(Cl)c2=O)cc1,-80*,-80,12,x,0,0
CC(C)(C)c1ccc(C(=O)N2CCN(c3nc4ccccc4o3)CC2)cc1,-3,-15,-4,x,6,0
O=C1CC(c2ccco2)CC(O)=C1C=Nc1ccc(Br)cc1 (stereo unspecified),44,42,5,x,2,0
c1csc(-c2cnc3ccccc3n2)c1,11,53*,-1,4,0,0
O=C(Nc1cccc(S(=O)(=O)Nc2ccc(Cl)cc2)c1)c1ccc(Cl)nc1,-4,4,-39,2,-1,0
Cc1cc(=O)oc2cc(OCc3ccccc3)ccc12,38,58*,x,x,x,x
N=c1c(C(=O)NC2CCCCC2)cc2c(=O)n3ccccc3nc2n1Cc1ccco1,5,0,x,x,x,x
CC(=O)NCCNC(=O)c1ccc(CSc2ccc(Cl)cc2)cc1,69,68*,5,-24,-1,0
Cc1ccc(S(=O)(=O)NC2CC(C)(C)NC(C)(C)C2)c(C)c1C,-1,4,x,x,x,x
O=C(N/N=C/c1ccco1)c1cc(-c2ccccc2)nc2ccccc12,3,2,x,x,x,x
SMILES,HSF1 inhib,HSF-1 act,S1P4 antagonist,S1P3 antagonist,S1P4 ag,Hsp70 act
COc1cc(C(=O)NCc2cccc(Cl)c2)ccc1OCC(=O)N1CCOCC1,3,5,x,x,x,x
c1ccc(Nc2ncnc3[nH]ncc23)cc1,4,4,-9,4,-1,x
CC(C)c1ccc(C(=O)NCc2ccc(Cl)cc2)cc1,25,57*,-4,3,-2,1
O=C(NCCCN1CCCC1)c1ccc(CS(=O)(=O)c2c(Cl)cccc2Cl)o1,0,4,x,x,x,x
O=C(NCC(=O)N1CCCCCCC1)c1ccc(Br)o1,2,-6,x,x,x,x
Fc1ccc(NC(=S)Nc2nccs2)cc1,23,64*,-7,-26,0,0
COc1ccc(C(=O)/C=C/c2ccc(OC)cc2OC)c(O)c1,6,21,-9,-5,2,0
CC(C)(C)C(=O)O/N=C(\N)c1ccc(-c2csnn2)cc1,14,34,-1,4,0,x
COc1ccc(-c2noc(-c3ccc(Cl)cc3[N+](=O)[O-])n2)cc1OC,25,53*,-17,-9,1,0
O=C1OC(/C(=C\Nc2cc(Cl)ccc2O)[N+](=O)[O-])c2ccccc21 (stereo unspecified),12,-5,1,9,-1,0
COc1ccc2nc3sc(C(=O)NCc4cccs4)c(N)c3cc2c1,31,55*,-1,54*,0,0
C=CCOC(=O)Cn1cnc2c(sc3nc(C)cc(C)c32)c1=O,14,47,x,x,x,x
CCC(=O)NC(c1ccco1)c1cc(Cl)c2cccnc2c1O (stereo unspecified),-72*,-78,15,-15,1,0
O=C(Nc1cccc(-c2nc3ccccc3o2)c1)c1cccnc1,7,23,-8,12,1,0
CSc1ccccc1OCc1cc(C(=O)N(C)Cc2ccc(C)o2)no1,40,57*,x,x,x,x
CCc1ccc(NC(=O)c2cc(-c3ccco3)on2)cc1,39,80*,-3,59*,1,0
CN(C)c1ccc(C(=O)/C=C/c2ccc(Br)cc2)cc1,30,u,-18,2,-1,0
CSc1ccccc1-c1nnc(-c2ccc(Cl)c(Cl)c2)o1,12,10,6,x,1,0
CC1=NNC(=O)C1C(c1ccccc1)C(C#N)C#N (stereo unspecified),3,3,6,x,-3,0
Cc1ccc(-n2ncc3ccccc3c2=O)cc1Cl,75,88*,-4,-4,2,0
C/C(N)=C(/C#N)C(=O)CSc1nnc(-c2ccc3c(c2)OCO3)o1,50,76*,-12,x,-1,0
Cc1cc2ncc(-c3ccccc3)nc2cc1C,8,40,x,x,x,x
Cc1ccc(C2N(c3ccccc3)C(=S)N3CCCN23)cc1 (stereo unspecified),-82*,-86,10,x,4,0
Cc1cc(C)c(S(=O)(=O)N2CCCC(C(=O)NCCC3=CCCCC3)C2)c(C)c1 (stereo unspecified),27,60*,-22,x,1,-1
CC1(C)CC(=O)C(C=NCC2CCN(C(=S)Nc3cccc(Cl)c3)CC2)=C(O)C1,-8,-6,-5,5,-1,0

# Compound activity deposited in PubChem BioAssay by several laboratories.
